Results reported in PubChem BioAssay (NCATS).
Results filed as inconclusive are left out. The source made the active and inactive calls. Calls come from the whole dose curve.
Potency is the fitted concentration of half-maximal effect.

Test: Cell Viability - MRC5 (AID 434);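 note: potency reflects cytotoxicity seen as loss of intracellular ATP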
Settings: MRC5 lung fibroblast viability, qHTS
Source text: NIH Chemical Genomics Center [NCGC]
NIH Molecular Libraries Screening Centers Network [MLSCN]
National Institutes of Environmental Health Sciences [NIEHS]
National Toxicology Program [NTP]
We have developed a 1536-well cell-based assay for quantitative high throughput screening (qHTS) against a number of cell lines to determine in vitro cytotoxicity of small molecules. This particular assay uses the MRC5 cell line which is derived from normal human lung fibroblasts.
NCGC Assay Protocol Summary:
The CellTiter-Glo luminescent cell viability assay (Promega) is a homogeneous method to measure the number of viable cells in culture. The end point readout of this assay is based on quantitation of intracellular ATP, an indicator of metabolic activity, using the luciferase reaction. Luciferase catalyzes the oxidation of beetle Luciferin to oxyluciferin and light in the presence of ATP. The luminescent signal is proportional to amount of ATP present.
Using the CellTiter-Glo luminescent cell viability assay, the amount of cellular ATP was measured in the MRC5 cell line with complete culture medium following compound treatment for 40 hours. The assay was performed in opaque white Kalypsys 1536-well plates. In the screen, tamoxifen and doxorubicin were used as positive controls. Library compounds were measured for their ability to cause acute toxicity in the cell line, as reflected by a decrease in intracellular ATP levels, in a concentration-dependent manner. Data were normalized to the controls for basal activity (DMSO only) and 100% inhibition (100 uM tamoxifen). AC50 values were determined from concentration-response data modeled with the standard Hill equation.
qHTS protocol for CellTiter Glo MRC5 cellular assay
[Step] [Parameter] [Value] [Description]
1. Reagent; 5 uL; 1500 MRC5 cells/well
2. Time; 5 hr; 37 °C incubation
4. Controls; 23 nL; Tamoxifen 0.34 uM to 100 uM & Doxorubicin 0.02 nM to 100 uM
5. Time; 40 hr; 37 °C incubation
6. Reagent; 5 uL; CellTiter Glo reagent
7. Time; 20 min; Room Temperature
8. Detection; Luminescence; Viewlux plate reader
Keywords: cell viability, cytotoxicity, MRC5 cell line, luminescence, NTPHTS, NTPHTS_NCGC, NIEHS, EPA, DSSTox, MLSMR, MLSCN, NIH Roadmap, qHTS, NCGC
In the case of S=c1[nH]c2ccccc2[nH]1, the Potency was > 92 µM (inactive). With CCSC(=O)N1CCCCCC1 the Potency was > 92 µM (inactive). With Cl/C=C/CCl the Potency was > 92 µM (inactive). In the case of Oc1cccc(Cl)c1Cl, the Potency was > 92 µM (inactive). For CC(C)(OOC(C)(C)c1ccccc1)c1ccccc1, the Potency was > 92 µM (inactive). For CC(C)CC(C)N (stereo not given), the Potency was > 92 µM (inactive). With CN(C)C(=O)Nc1cccc(C(F)(F)F)c1 the Potency was > 92 µM (inactive). For O=[N+]([O-])c1ccc2c3c(cccc13)CC2, the Potency was > 92 µM (inactive). In the case of O=C(O)CBr, the Potency was > 92 µM (inactive). With N#CCCCCC#N the Potency was > 92 µM (inactive). In the case of O=C(O)CCl, the Potency was > 92 µM (inactive). In the case of CC(C)[C@]12CC(=O)[C@H](C)[C@H]1C2, the Potency was > 92 µM (inactive). In the case of Clc1ccc(Cl)c(Cl)c1, the Potency was > 92 µM (inactive). In the case of Nc1ccc(Cc2ccc(N)cc2)cc1, the Potency was > 92 µM (inactive). For ClCC(Cl)Cl, the Potency was > 92 µM (inactive). For Cl/C=C\Cl, the Potency was > 92 µM (inactive). In the case of C/C=C/CC#N, the Potency was > 92 µM (inactive). For CCOC(=O)C1OC1(C)c1ccccc1 (stereo not given), the Potency was > 92 µM (inactive). In the case of Oc1c(Cl)cccc1Cl, the Potency was > 92 µM (inactive). In the case of c1ccc(Nc2ccc(Nc3ccccc3)cc2)cc1, the Potency was > 92 µM (inactive). In the case of OCCCCO, the Potency was > 92 µM (inactive). For Cc1ccc(N)cc1N, the Potency was > 92 µM (inactive). With Clc1cccc(Cl)c1 the Potency was > 92 µM (inactive). In the case of ClC(Cl)(Cl)C(Cl)(Cl)Cl, the Potency was > 92 µM (inactive). In the case of C=CCBr, the Potency was > 92 µM (inactive). With O=[N+]([O-])c1ccc(O)c([N+](=O)[O-])c1 the Potency was > 92 µM (inactive). For COc1c(C(C)(C)C)cc([N+](=O)[O-])c(C)c1[N+](=O)[O-], the Potency was > 92 µM (inactive). With Nc1ccc2ccccc2c1 the Potency was > 92 µM (inactive). In the case of ClCCOCCCl, the Potency was > 92 µM (inactive). For O=[N+]([O-])c1ccc(Cl)cc1, the Potency was > 92 µM (inactive). With CC(=O)[O-].CC(=O)[O-].CC(=O)[O-].[Cr+3] the Potency was > 92 µM (inactive). With N#CC(O)c1ccccc1 (stereo not given) the Potency was > 92 µM (inactive). For ClCC(Br)CBr (stereo not given), the Potency was > 92 µM (inactive). For Brc1cccc(-c2ccccc2)c1, the Potency was > 92 µM (inactive). In the case of Clc1ccccc1, the Potency was > 92 µM (inactive). With Nc1ccc(Oc2ccc(N)cc2)cc1 the Potency was > 92 µM (inactive). In the case of CCCC[N+](=O)[O-], the Potency was > 92 µM (inactive). In the case of O=[N+]([O-])c1cccc(O)c1, the Potency was > 92 µM (inactive). With Clc1cccc2ccccc12 the Potency was > 92 µM (inactive). For Cc1ccc(N)c(C)c1, the Potency was > 92 µM (inactive).
